Assay outcomes (PubChem)
A selection: hits, their analogues and other compounds. The true share with any hit is near 11%.
Sm TGR block: qHTS Assay for the Inhibitors of Schistosoma Mansoni Peroxiredoxins | AID 485364, 2010 | actives 3% (n = 360,000) | purified TGR, DTNB reduction, TNB absorbance 405 nm | Potency, µM (series often up to 114 µM), inactives show top-dose activity change, negative = inhibition, usual class: inhibitors | Schistosoma mansoni thioredoxin glutathione reductase (TGR), Q962Y6; further: on the % scale 0 is the no-effect control and ±100 the full control effect; nearly all actives have a fitted effect of over 60% in size
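First, TGR (20 nM dispensed) and NADPH were mixed with compound. Second, a 15 min room-temperature incubation followed. Third, further NADPH and then DTNB were added to start the reaction. Finally, TNB absorbance was monitored kinetically.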
AMA1 RON2 block: qHTS for Inhibitors of AMA1-RON; Towards Development of Antimalarial Drug Lead: Primary Screen; actives 0.2% (n = 360,000); Potency, µM (titrated, usually from 58.2 µM), for inactives: at the highest dose activity change, negative = inhibition, most hits filed as inhibitors; Plasmodium falciparum AMA1 (3D7) - RON2 peptide interaction; AlphaScreen AMA1-biotinylated RON2 peptide binding;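 further: 0% = vehicle wells and -100% = peptide control; nearly all actives have a fitted effect of over 45% in size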
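AMA1 (3D7) with his tag at 25 nM final met compounds first, then biotinylated RON2 peptide at 25 nM; detection used donor plus acceptor beads, 10 µg/mL apiece, read by AlphaScreen after 30 min at room temperature.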
Pf growth 96h: Primary qHTS for delayed death inhibitors of the malarial parasite plastid, 96 hour incubation; P. falciparum luciferase reporter growth, 96 h; Potency, µM (titrated, usually from 28.7 µM), for the others: at the highest dose activity change, negative = inhibition, usual class: inhibitors; actives 6.9% (n = 320,000); AID 504834, 2011; further: on the % scale 0 is the no-effect control and ±100 the full control effect
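Compounds incubated with erythrocytes infected by luciferase-expressing P. falciparum (2% hematocrit, 0.05% parasitemia final) for 96 hours, 37 C in 5% CO2. Growth inhibition scored as decreased luciferase luminescence.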
Pf growth 48h: Primary qHTS for delayed death inhibitors of the malarial parasite plastid, 48 hour incubation; P. falciparum luciferase growth in erythrocytes, 48 h; Potency, µM (titrated, usually from 28.7 µM), for the others: top-dose activity change, negative = inhibition, most hits filed as inhibitors; actives 5.9% (n = 310,000); further: on the % scale 0 is the no-effect control and ±100 the full control effect
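Here the parasites carry a stable luciferase gene and grow inside erythrocytes in Albumax-based RPMI medium with compound for one erythrocytic cycle. Activity is scored as loss of luminescent signal.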
NS1 inh: qHTS Assay for Inhibitors of Influenza NS1 Protein Function. Potency, µM (top dose mostly 46.1 µM), without a hit: at the top dose activity, positive = more growth. actives 0.4% (n = 270,000). AID 2326, 2010; calls by dose curve; further: actives are rising curves; nearly all actives have a fitted effect of over 50% in size
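Growth recovery, yeast-based: influenza A NS1 expressed in S. cerevisiae causes slow growth, and suppressors are detected by OD600. The parent strain without NS1 is used as positive control.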
* = called active by the depositor; [ ] = remark or other dose. Unless noted, the call rests on the fitted dose curve; in most records, active means well fitted curve in the direction sought with a large enough effect; inconclusive means small, poorly fitted or top-dose-only effect, or another doubt; inactive means no such curve, though single readings can be large; an effect the other way counts as inactive or inconclusive. Potency means the concentration at half of the fitted maximal effect.

What do the screens show for `COCCNC(=O)c1cccc(S(=O)(=O)N2CC3(C)CC2CC(C)(C)C3)c1` (centres undefined)?
Sm TGR block: 79µM*; AMA1 RON2 block: -3%; Pf growth 96h: inconclusive; Pf growth 48h: -7%

What do the screens show for `Cc1onc(-c2ccccc2Cl)c1C(=O)Nc1cccc2cccnc12`?
Sm TGR block: -20%; AMA1 RON2 block: -2%; Pf growth 96h: inconclusive; Pf growth 48h: 9.3µM*; NS1 inh: -63%

What do the screens show for `CC(C)(C)N(Cc1ccccc1)C(=O)COC(=O)c1ccc(N2CCCC2=O)cc1`?
AMA1 RON2 block: 1%

How did CC(=O)c1ccc(OC(=O)Cc2cccc3ccccc23)cc1 do in these assays?
Sm TGR block: 10%; AMA1 RON2 block: 0%; Pf growth 96h: 1%; Pf growth 48h: 0%; NS1 inh: -39%

What do the screens show for `Cc1cc(C)cc(Cn2cc(CN3CC(N4CCN(CCN(C)C)CC4)CS3(=O)=O)nn2)c1` (centres undefined)?
AMA1 RON2 block: 6%

How did CCN(Cc1cnn(C)c1)C(=O)c1ccc(OC2CCN(S(=O)(=O)N(C)C)CC2)cc1 do in these assays?
Sm TGR block: 11%; AMA1 RON2 block: 7%; Pf growth 96h: -8%; Pf growth 48h: 9%; NS1 inh: 6%

Results for CCc1cccc(NC(=O)CCCn2nc(CC)n3c(cc4occc43)c2=O)c1 ?
Sm TGR block: -18%; AMA1 RON2 block: -6%; Pf growth 96h: 12µM*; Pf growth 48h: inconclusive; NS1 inh: 9%

What do the screens show for `Cc1ccc(C)c(OCC(=O)N(C)CC(=O)Nc2ccc(Cl)c(C(F)(F)F)c2)c1`?
Sm TGR block: 0%; AMA1 RON2 block: 3%; Pf growth 96h: inconclusive; Pf growth 48h: 12µM*

How did O=C(Cc1csc(-c2ccc(F)cc2)n1)Nc1cccc(S(=O)(=O)NC2=NCCC2)c1 do in these assays?
Sm TGR block: -15%; AMA1 RON2 block: 10%; Pf growth 96h: 6.6µM*; Pf growth 48h: -29%

Results for O=C(c1cc(-c2ccco2)nc2ccccc12)N1CCN(Cc2ccccc2)CC1 ?
Sm TGR block: 14µM*; AMA1 RON2 block: -5%; Pf growth 96h: 41%; Pf growth 48h: -27%

Results for CCOC(=O)c1cc2occc2n1Cc1c(F)cccc1Cl ?
Sm TGR block: 0%; AMA1 RON2 block: inconclusive; Pf growth 48h: -8%; NS1 inh: -4%

Results for CC(C)C[C@@H](COCc1cccc(Cl)c1)N1CCN(C(=O)c2cccc(C(F)(F)F)c2)CCC1=O ?
AMA1 RON2 block: 4%

What do the screens show for `CCc1cc(-c2n[nH]c(C)c2-c2nc(C)cs2)c(O)cc1OC`?
Sm TGR block: -1%; AMA1 RON2 block: 47%; Pf growth 96h: -17%; Pf growth 48h: inconclusive; NS1 inh: -11%

Results for Cc1ccc(-c2cc(C(=O)NC3=NCCS3)c3ccccc3n2)cc1C ?
Sm TGR block: -7%; AMA1 RON2 block: 0%[11.6 µM]; Pf growth 96h: 2.1µM*; Pf growth 48h: inconclusive; NS1 inh: 0%

How did COc1cccc(CNC(=O)COCc2cc(-c3ccc4c(c3)OCO4)on2)c1 do in these assays?
Sm TGR block: 0%

How did CSc1ccccc1C(=O)N1CCOCC1 do in these assays?
Sm TGR block: -29%; AMA1 RON2 block: -5%; Pf growth 96h: 2%; Pf growth 48h: 9%; NS1 inh: 2%

Results for CCOC(=O)CC(NC(=O)Cc1cccs1)c1ccccc1Cl (centres undefined) ?
Sm TGR block: 89µM*; AMA1 RON2 block: -6%; Pf growth 96h: 3%; Pf growth 48h: -2%; NS1 inh: 0%

Results for CCC(=O)N1CCCc2cc(S(=O)(=O)CCC(=O)Nc3ccccc3C)ccc21 ?
Sm TGR block: 1%; AMA1 RON2 block: -4%; Pf growth 96h: 5.9µM*; Pf growth 48h: -25%; NS1 inh: 4%

Results for CCC(=O)N1CCc2cc(OC)c(OC)cc2C1COc1ccccc1OC (centres undefined) ?
Sm TGR block: 0%; AMA1 RON2 block: -19%; Pf growth 96h: -8%; Pf growth 48h: inconclusive

How did CC(NC(=O)c1cc(S(=O)(=O)N2CCOCC2)ccc1F)c1ccc(-n2ccnc2)cc1 (centres undefined) do in these assays?
Sm TGR block: 6%; AMA1 RON2 block: -1%; Pf growth 96h: 9.3µM*; Pf growth 48h: -22%

How did CCOC(=O)c1ccc(-n2c(CN3CCC(C(N)=O)CC3)nc3ccc([N+](=O)[O-])cc3c2=O)cc1 do in these assays?
Sm TGR block: 11µM*; AMA1 RON2 block: 15%; Pf growth 96h: inconclusive; Pf growth 48h: inconclusive

What do the screens show for `COCc1ccc(C(=O)Nc2cccc(S(=O)(=O)N(C)c3ccccc3)c2)cc1`?
AMA1 RON2 block: -8%

How did CN(CC1CCN(CCc2cccc(C(F)(F)F)c2)CC1)C(=O)c1ccc(F)cc1 do in these assays?
Sm TGR block: -4%; AMA1 RON2 block: -9%; Pf growth 96h: 13µM*; Pf growth 48h: -14%; NS1 inh: 3%

How did C[C@]12C(=O)N(c3cccc(Cl)c3)C(=O)N1[C@H]1c3ccccc3OC[C@@H]1[C@H]2c1ccccc1 do in these assays?
Sm TGR block: 4%; AMA1 RON2 block: -3%; Pf growth 96h: 10µM*; Pf growth 48h: 0%; NS1 inh: -14%

Results for CCOC(=O)c1ccc(-n2c(CN(CC)CC)nc3ccc([N+](=O)[O-])cc3c2=O)cc1 ?
Sm TGR block: 11µM*; AMA1 RON2 block: 8%; Pf growth 96h: inconclusive; Pf growth 48h: inconclusive

How did CCOc1cccc(OCCOCCN2CCCC2)c1 do in these assays?
Sm TGR block: 9%; AMA1 RON2 block: -25%; Pf growth 96h: 1%; Pf growth 48h: 3%; NS1 inh: -5%

Results for Cc1nn(-c2ccc(C(=O)NCC(c3ccco3)N3CCCC3)cc2)c(C)c1Cl (centres undefined) ?
Sm TGR block: -5%; AMA1 RON2 block: -2%; Pf growth 96h: 0.83µM*; Pf growth 48h: inconclusive

What do the screens show for `O=C(CSc1ccc(-c2cccnc2)nn1)Nc1ccccc1`?
Sm TGR block: -16%; AMA1 RON2 block: 6%; Pf growth 96h: 12µM*; Pf growth 48h: 4%; NS1 inh: 4%

How did CCOC(=O)CN1CC23C=CC(O2)C(C(=O)Nc2cc(OC)ccc2OC)C3C1=O (centres undefined) do in these assays?
Sm TGR block: -5%; AMA1 RON2 block: -4%; Pf growth 96h: inconclusive; Pf growth 48h: 28%; NS1 inh: 8%

Results for Cc1cc(Br)ccc1NC(=O)CN1C(=O)c2cccnc2Sc2ccccc21 ?
Sm TGR block: 3%
